Out of some 53,000 sequences screened, about 3,700 (7%) were called active. This is one part of a sample in which actives are shown more often than they occur.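 Rule for the calls: active = gene knockdowns whose robust z-score for IL-1 alpha signal is at least 2 or at most -2, so actives lie on both sides; inactive = the rest.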
Test: Components of the Cytosolic LPS Sensing Pathway: Gene Identification via Genome-wide siRNA Screen;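 note: robust z of the log signal after scaling to non-targeting control siRNA wells of the plate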
Conditions: RAW264.7 macrophages, IL-1a HTRF, actives lie on both sides, screened at 100 nM (by protocol), cells primed 5 h with Pam3CSK4 first
Summary of the method: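 Knockdown: 100 nM siRNA, 48h, RAW264.7. Stimulation: Pam3CSK4 5 h, then LipidA via TransIT-TKO 24 h. Output: supernatant IL-1a HTRF, negative-control-normalized, log robust z-score; viability by CellTiter-Glo.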

Row | Sequence | z-score
1 | CCAGAGAUUCCCACACGUCTT against Havcr1 | -1.37 (inactive)
2 | CCACCCAAAAGUAAAAAGUTT against Rpp38 | -1.29 (inactive)
3 | GGGAAGUUUGGUUCUUUGGTT against Msn | 0.749 (inactive)
4 | GGUAGCUGAAGAAGACUUCTT against Reg2 | -0.591 (inactive)
5 | GGAAGUACAAACUACUAGUTT against Mcmbp | -0.393 (inactive)
6 | GCUUGUGCCAAGCAUUCUUTT against Rdh1 | 0.861 (inactive)
7 | CCUUUGAACCUCUAACUUUTT against Xpnpep1 | 3.62 (active)
8 | GGCUGGACAGGAUUAUCCATT against Tmem185b | -0.904 (inactive)
9 | GCACCAAUAUUAGGCUGACTT against Noct | 1.73 (inactive)
10 | GGAUGAUGUUCCCAUGCAATT against Cdca7l | -0.45 (inactive)
11 | CCCGUUCGUGCAUGAGUUATT against Lpcat4 | 0.532 (inactive)
12 | GCCUGGUUUCUCCCUCAAATT against Pkmyt1 | -0.567 (inactive)
13 | GGAAGAGCAGGAGGAAACATT against Mea1 | -2.01 (active)
14 | GCAGCUAAGCACUGGAAAATT against Coq4 | 0.318 (inactive)
15 | GGCAGCAAAGUCAAGAUGUTT against Msgn1 | -1.82 (inactive)
16 | CCCUACACGCAGGAGUUUUTT against Gtf3c1 | -0.23 (inactive)
17 | GGUUGAUGCCAUGAAGUCCTT against Acyp2 | -1.22 (inactive)
18 | CCGAGUAAGUUUAACUAAGTT against Lrrc39 | -0.501 (inactive)
19 | GGCCUGGGAAGUGAACAAATT against Faah | -0.721 (inactive)
20 | CGGAUAUCCACAAAUAUCGTT against Atp1b3 | 0.508 (inactive)
21 | GCAAGACGGUGAUUGUAACTT against Pck2 | -0.243 (inactive)
22 | GGGAAGUUUCUUGAAGCACTT against Rfxank | 0.103 (inactive)

Row | Sequence | z-score
23 | GGACCAGCUUUUCAACAUUTT against F8 | 0.141 (inactive)
24 | GGAGCAUUCAAAUUACAUCTT against Ccni | 4.62 (active)
25 | CGAUUACUUGGAAAACCAATT against Ifne | -1.21 (inactive)
26 | CGAGAAGUGCUGACUCAAUTT against Map2k3os | 0.563 (inactive)
27 | GGGUAACUGGUUUGUAUGATT against Gm4814 | 1.34 (inactive)
28 | GGACGAGCUGUAUUUGAAUTT against Gsk3a | -0.663 (inactive)
29 | GGUGCCAAUCCUUUGGACATT against 4930590J08Rik | 3 (active)
30 | UGAUAUUUGGUGUAUUCAGTT against Olfr972 | -2.06 (active)
31 | GCAUGAAUUCAAAUUGCCATT against Adgrl4 | -0.981 (inactive)
32 | GGAAAGUUCUAAUGUUCAUTT against Sumo1 | 1.55 (inactive)
33 | GGAGAAGUGGUAGAAACUGTT against Brd8 | -1.3 (inactive)
34 | GGUGAAUGAGGACUCUGGGTT against Dcps | -1.07 (inactive)
35 | GGAACUGGCCAAGUUUAAATT against Ing3 | 0.653 (inactive)
36 | GCUAACAGUAUCCUUAUUUTT against Vmn1r53 | -0.436 (inactive)
37 | GGACAAUUAACGAUCCCACTT against Pdxp | -2.58 (active)
38 | GGAAAAAGAUGUCCUAUCUTT against Rufy2 | -1.08 (inactive)
39 | GGAAACAUUAGAAUCUUGUTT against Lin52 | -2.23 (active)
40 | GGAACCAUCUUCAACCAACTT against Eme1 | -1.44 (inactive)
41 | GCAGCGAGGUUAUCAGUAATT against Sox8 | -0.554 (inactive)
42 | GGCUUUAGGUAGUAGUCUCTT against Kansl2 | -2.9 (active)
43 | GGAUCAAUGCACCUUCCAATT against Gpr85 | 1.61 (inactive)
44 | GGUGAAAAUCAAGCUGAAUTT against Smarca2 | 1.36 (inactive)

Row | Sequence | z-score
45 | GCUCCUUUGGUUCAACAUCTT against Olfr635 | -1.78 (inactive)
46 | GGCCAGAACUACGAAGCCATT against Capn12 | 0.981 (inactive)
47 | GGCCACUGAUCAACUAAAGTT against Zfp110 | 2.27 (active)
48 | GCUUGUGCCGGAUAAAGGUTT against Gng3 | -0.748 (inactive)
49 | GGGUUUCUGUUUGAUUCCATT against Gria1 | -0.747 (inactive)
50 | GGAAGUUUGCUCCAGCCUUTT against Tmem33 | -0.202 (inactive)
51 | CCAGAGCCCAAGCCAAGUUTT against Nanos3 | 0.639 (inactive)
52 | CCAGGAUCCUGUUUCUGACTT against AF067061 | 2.19 (active)
53 | CCUCGUUACAUCCUCCCUGTT against Pold1 | -0.142 (inactive)
54 | GGGACCAAAGGAAACUUCATT against Eif2s3y | -0.14 (inactive)
55 | GGAUGUGCAAGGAAUCUCATT against Spint1 | 0.741 (inactive)
56 | CCUGCUAAGUGAAUUUGUGTT against Cmpk1 | 2.18 (active)
57 | GACAAGCAAUAAAGAAAGATT against Lce1l | -1.45 (inactive)
58 | GGUAGACCAGCUUAAGAAGTT against Gngt1 | -0.0811 (inactive)
59 | GGACAAACGGGAAAAGAAGTT against Sprr2d | -2.04 (active)
60 | UGGAAGCCUUAUGCCGUCUTT against Gpr31b | 0.895 (inactive)
61 | GGUGAAAUCCAGGAGUUUUTT against Rnd3 | 2.02 (active)
62 | GGAGAACAACAAAGACAAGTT against Hoxb8 | 2.69 (active)
63 | GGCCGUUAUUAAAUUCAUATT against Twsg1 | -0.609 (inactive)
64 | GCUUUGAUGGAUUCUAAUCTT against Htt | 1.09 (inactive)
65 | GGGUAUGACCGGUAUUACATT against Atp5j2 | 0.213 (inactive)
66 | CCAUAUGUCCUGUUUAAGATT against Grik2 | 0.304 (inactive)

Row | Sequence | z-score
67 | GGCGGUUUCACCUAUACAATT against Rspo4 | 0.821 (inactive)
68 | GCCAGAGUACCACAUUAGUTT against Pcdhga4 | 0.921 (inactive)
69 | CCUAACAUAGUAUAGCCUUTT against Zfp868 | -0.0695 (inactive)
70 | GGGACCGUCUUAAACAUCUTT against Rsl1d1 | 2.92 (active)
71 | GCAUGCCUAAAUUUGGGACTT against Fyb | 0.805 (inactive)
72 | GGUGGUUAUUUAUUGGUGATT against Sp6 | -0.272 (inactive)
73 | GGAGUUUCUACGUGUAUGCTT against Tpra1 | -0.161 (inactive)
74 | GCGAUGAGACAGAUGUCGATT against Tcof1 | -0.0757 (inactive)
75 | GCCUCAUUGAAAGGAUCCATT against Mgat5b | -2.32 (active)
76 | GGAGCAACAACUUAAAUGUTT against Slc16a4 | 1.18 (inactive)
77 | GCACUGCAUAUUCCGCACUTT against Nubp2 | 1.4 (inactive)
78 | CCUGGUUUACAUGUACGGGTT against Tap2 | 0.494 (inactive)
79 | GGCAUCAAGCAAUUCACUCTT against Zfp455 | 1.14 (inactive)
80 | GCUUCACAGAAGCUUUGUGTT against Ccl4 | -0.156 (inactive)
81 | CCAUGAGACAAGAUUUAGATT against Olfr818 | -0.751 (inactive)
82 | GGUCCUGGAAUCUCAAAAUTT against Entpd1 | -0.506 (inactive)
83 | GGAAACUACAAAUUUGGCATT against Krtap6-2 | 0.195 (inactive)
84 | GGAGUCCUUUCGUUCUAUCTT against Rab2a | -0.319 (inactive)
85 | GCCGAGUCUCAGCUUGUAATT against Dnajc3 | 0.258 (inactive)
86 | GGGCUGUUCCAUUUCUUUATT against Atcay | 0.727 (inactive)
87 | GGGCAAAUGUAAAAAGACUTT against Fst | 1.28 (inactive)
88 | GGCAGCAGAGAAGAAAGCCTT against Pld3 | -3.16 (active)

Row | Sequence | z-score
89 | GGAGCUGACAGAGAGAUUCTT against Ankrd40 | -2.77 (active)
90 | GGCUCACGCUCGUUACCUATT against Nwd1 | -1.86 (inactive)
91 | GGCUUUAGAGAAAGAAGUATT against Med4 | 1 (inactive)
92 | GGUCAAGACGGUCUACCGATT against Rab3d | -0.571 (inactive)
93 | GGGAUAGUGUUCCUUAUCUTT against Neu1 | -2.6 (active)
94 | GCUGGUGUGUAACAUCAAUTT against Fut8 | 0.246 (inactive)
95 | GGAUGAAGUGUGUUUUGGCTT against Sim1 | 0.95 (inactive)
96 | CGAUGAGAGUCCACUCCCATT against Cox18 | -3.19 (active)
97 | CGUGUGAAGAAAAUUGAUGTT against Mmp27 | 0.568 (inactive)
98 | GCAAAGGACCUAAUUUAUUTT against Ehd4 | 1.13 (inactive)
99 | GGCCUGUGGUUAUGCUGUGTT against Cyp2b10 | -0.716 (inactive)
100 | GGUGACAUUUGAAAAUGUCTT against Slc25a12 | 0.411 (inactive)
101 | GCUUAGUCGGGAGAACUUUTT against Skp2 | 0.81 (inactive)
102 | GGCUCAAUAAAAUGAAGUGTT against Elovl2 | 2.03 (active)
103 | GCCUGUGUAUUACUUUUUUTT against Sned1 | -0.786 (inactive)
104 | GGACUUGCCUUGAUCGCUATT against Mars2 | 0.853 (inactive)
105 | GAAAAGUGCACCAUCAGCCTT against Ly6g5b | -2.27 (active)
106 | CCAUUUAUGGAAUACACCUTT against Tmem150b | 0.0118 (inactive)
107 | GCAGCUUGCUUGAUUCAAGTT against Iqcb1 | 0.424 (inactive)
108 | GCCAUCACGAGCUAAAACCTT against Smad5 | -1.91 (inactive)
